Measurements taken from PubChem BioAssay (NCATS).
For some assays here: Entries with a potency or affinity are not part of this list. The source made the active and inactive calls.

Tests used:
[1] = Ebola virus entry assay, blue channel fluorescence
[2] = Ebola virus entry assay, green fluorescence channel
[3] = Ebola virus entry assay, ratio channel readout
[4] = Ebola virus entry assay, blue channel fluorescence; remark: listed apart in the source
[5] = Ebola virus entry assay, ratio channel
[6] = Ebola virus entry assay, green channel fluorescence

SMILES: CN1CCN2c3ncccc3Cc3ccccc3C2C1 (centres undefined)
- outcome [1]: inactive
- outcome [2]: inactive
- outcome [3]: inactive

SMILES: CO[C@H]1C[C@@H]2CC[C@@H](C)[C@@](O)(O2)C(=O)C(=O)N2CCCC[C@@H]2C(=O)O[C@H]([C@@H](C)C[C@@H]2CC[C@H](O)[C@H](OC)C2)CC(=O)[C@H](C)C=C(C)[C@@H](O)[C@@H](OC)C(=O)[C@H](C)C[C@H](C)C=CC=CC=C1C
- outcome [1]: inactive
- outcome [2]: inactive
- outcome [3]: inactive

SMILES: C=CC[C@@H]1C=C(C)C[C@H](C)C[C@H](OC)[C@H]2O[C@@](O)(C(=O)C(=O)N3CCCC[C@H]3C(=O)O[C@H](C(C)=C[C@@H]3CC[C@H](O)[C@H](OC)C3)[C@@H](C)[C@@H](O)CC1=O)[C@@H](C)C[C@@H]2OC
- outcome [1]: inactive
- outcome [2]: inactive
- outcome [3]: inactive

SMILES: C=CCN1C[C@H](C(=O)N(CCCN(C)C)C(=O)NCC)C[C@@H]2c3cccc4[nH]cc(c34)C[C@H]21
- outcome [1]: inactive
- outcome [2]: inactive
- outcome [3]: inactive
- outcome [4]: inactive
- outcome [5]: inactive
- outcome [6]: inactive

SMILES: CC[C@H]1OC(=O)[C@H](C)[C@@H](O[C@H]2C[C@@](C)(OC)[C@@H](O)[C@H](C)O2)C(C)[C@@H](O[C@@H]2O[C@H](C)C[C@H](N(C)C)[C@@H]2O)[C@](C)(OC)C[C@@H](C)C(=O)[C@H](C)[C@@H](O)[C@]1(C)O (some centres undefined)
- AC50 [1]: 7.94 µM (active)
- outcome [2]: inactive
- AC50 [3]: 7.95 µM (active)

SMILES: CO[C@@H]1[C@@H](O[C@@H]2O[C@H](C)[C@@H](O[C@H]3C[C@@](C)(O)[C@@H](O)[C@H](C)O3)[C@H](N(C)C)[C@H]2O)[C@@H](CC=O)C[C@@H](C)[C@@H](O[C@@H]2CC[C@H](N(C)C)[C@@H](C)O2)/C=C/C=C/C[C@@H](C)OC(=O)C[C@H]1O
- outcome [1]: inactive
- outcome [2]: inactive
- outcome [3]: inactive

SMILES: CC(C)[C@H]1C(=O)N2CCC[C@H]2[C@]2(O)O[C@](NC(=O)[C@@H]3C[C@@H]4c5cccc6[nH]cc(c56)C[C@H]4N(C)C3)(C(C)C)C(=O)N12
- outcome [1]: inactive
- outcome [2]: inactive
- outcome [3]: inactive

SMILES: CN1[C@@H]2CC[C@H]1CC(OC(c1ccccc1)c1ccccc1)C2 (some centres undefined)
- AC50 [1]: 5.01 µM (active)
- outcome [2]: inactive
- AC50 [3]: 3.55 µM (active)

SMILES: CO[C@H]1C[C@@H]2CC[C@@H](C)[C@@](O)(O2)C(=O)C(=O)N2CCCC[C@@H]2C(=O)O[C@H]([C@H](C)C[C@@H]2CC[C@H](OCCO)[C@H](OC)C2)CC(=O)[C@H](C)C=C(C)[C@@H](O)[C@@H](OC)C(=O)[C@H](C)C[C@H](C)C=CC=CC=C1C
- outcome [1]: inactive
- outcome [2]: inactive
- outcome [3]: inactive

SMILES: CC(C)(C)NC[C@H](O)COc1ccccc1C1CCCC1
- AC50 [1]: 4.47 µM (active)
- outcome [2]: inactive
- AC50 [3]: 3.55 µM (active)

SMILES: C=C[C@H]1CN2CC[C@H]1C[C@H]2[C@H](O)c1ccnc2ccc(OC)cc12
- outcome [1]: inactive
- outcome [2]: inactive
- outcome [3]: inactive
- AC50 [4]: 25.1 µM (active)
- AC50 [5]: 22.4 µM (active)
- outcome [6]: inactive

SMILES: CN1C[C@H](C(=O)N[C@]2(C)O[C@@]3(O)[C@@H]4CCCN4C(=O)[C@H](Cc4ccccc4)N3C2=O)C=C2c3cccc4[nH]cc(c34)C[C@H]21
- outcome [1]: inactive
- outcome [2]: inactive
- outcome [3]: inactive

SMILES: COc1cccc2c1C(=O)c1c(O)c3c(c(O)c1C2=O)C[C@@](O)(C(=O)CO)C[C@@H]3O[C@H]1C[C@H](N)[C@@H](O)[C@H](C)O1
- AC50 [1]: 7.94 µM (active)
- outcome [2]: inactive
- outcome [3]: inactive

SMILES: CNCCCC12CCC(c3ccccc31)c1ccccc12
- AC50 [1]: 3.16 µM (active)
- outcome [2]: inactive
- AC50 [3]: 3.17 µM (active)
- AC50 [4]: 3.55 µM (active)
- AC50 [5]: 3.16 µM (active)

SMILES: CN1CCN(CCC=C2c3ccccc3Sc3ccc(S(=O)(=O)N(C)C)cc32)CC1
- AC50 [1]: 4.47 µM (active)
- outcome [2]: inactive
- AC50 [3]: 4.47 µM (active)

SMILES: CCOC(=O)CCC(=O)O[C@H]1[C@H](O[C@@H]2[C@@H](C)[C@H](O[C@H]3C[C@@](C)(OC)[C@@H](O)[C@H](C)O3)[C@@H](C)C(=O)O[C@H](CC)[C@@](C)(O)[C@H](O)[C@@H](C)C(=O)[C@H](C)C[C@@]2(C)O)O[C@H](C)C[C@@H]1N(C)C
- outcome [1]: inactive
- outcome [2]: inactive
- outcome [3]: inactive

SMILES: C[C@@H]1O[C@@H](O[C@H]2CC[C@@]3(C)[C@H](CC[C@@H]4[C@H]3C[C@@H](O)[C@]3(C)[C@@H](C5=CC(=O)OC5)CC[C@]43O)C2)C[C@H](O)[C@@H]1O[C@H]1C[C@H](O)[C@H](O[C@H]2C[C@H](O)[C@@H](O)[C@@H](C)O2)[C@H](C)O1 (stereo in doubt)
- AC50 [1]: 1 µM (active)
- outcome [2]: inactive
- outcome [3]: inactive
